Source: PubChem BioAssay AID1159580 (chemical genetic matrix, 2015)
“And” between values parts separate entries of the source, which are not always exact repeats. Equal values may be shown once. Among all 5,500 compounds or so, about 2,000 (36%) were called active. About 18% were inconclusive and are not listed. Cut-off read from the data, not from the text of the source: active = normalized growth mostly below about 0.91 (no sharp cut-off); inconclusive = no clear call, values can overlap the other calls; inactive = mostly above about 0.92. Some of the results follow.

Experiment: chemical genetic growth profiling, strain panel (AID 1159580);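 note: tested at 20 µM; growth read once vehicle control cultures reached saturation at 30 °C; 1 = growth at the plate median or of vehicle wells; lower values mean less growth of the strain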
Conditions: S. cerevisiae deletion strains, growth OD

Measured: normalized growth

COc1c(C)c2c(c(O)c1C/C=C(\C)CCC(=O)O)C(=O)OC2
inactive: locus YBR021W, strain FUR4, stronger effect = lower value 1.07 | locus YBR171W, strain sec66, stronger effect = lower value 0.945 | locus YBR229C, strain ROT2, stronger effect = lower value 0.973 | locus YDL005C, strain med2, stronger effect = lower value 0.915 | locus YDL101C, strain DUN1, stronger effect = lower value 0.95 | locus YDR150W, strain NUM1, stronger effect = lower value 0.997 | locus YDR195W, strain ref2 1.09 | locus YER110C, stronger effect = lower value 1.02 | locus YGL240W, strain doc1, stronger effect = lower value 0.95 | locus YGR252W, strain gcn5, stronger effect = lower value 1.01 | locus YIL073C, strain SPO22, stronger effect = lower value 0.794 | locus YJL134W, strain LCB3, stronger effect = lower value 0.976 | locus YJL168C, strain set2, stronger effect = lower value 0.979 | locus YJR043C, strain POL32, stronger effect = lower value 0.906
0.974 (inactive) and 0.154 (active): locus YHR030C, strain SLT2, stronger effect = lower value
active: locus YAL013W, strain DEP1, stronger effect = lower value 0.84 | locus YAL021C, strain ccr4, stronger effect = lower value 0.556 | locus YAL026C, strain drs2, stronger effect = lower value 0.323 | locus YAL030W, strain snc1, stronger effect = lower value 0.621 | locus YBL061C, strain skt5, stronger effect = lower value 0.712 | locus YBR009C, strain hhf1, stronger effect = lower value 0.417 | locus YBR023C, strain chs3, stronger effect = lower value 0.602 | locus YBR231C, strain swc5, stronger effect = lower value 0.386 | locus YBR279W, strain paf1, stronger effect = lower value 0.613 | locus YCL011C, strain gbp2, stronger effect = lower value 0.47 | locus YCL016C, strain dcc1, stronger effect = lower value 0.518 | locus YCL029C, strain bik1, stronger effect = lower value 0.723 | locus YCL069W, strain vba3, stronger effect = lower value 0.395 | locus YCR088W, strain abp1, stronger effect = lower value 0.508 | locus YDL035C, strain GPR1, stronger effect = lower value 0.789 | locus YDL040C, strain nat1, stronger effect = lower value 0.758 | locus YDL074C, strain BRE1, stronger effect = lower value 0.498 | locus YDL134C, strain PPH21, stronger effect = lower value 0.876 | locus YDL185W, strain tfp1, stronger effect = lower value 0.185 | locus YDL192W, strain arf1, stronger effect = lower value 0.737 | locus YDR001C, strain nth1, stronger effect = lower value 0.604 | locus YDR069C, strain doa4, stronger effect = lower value 0.713 | locus YDR101C, strain arx1, stronger effect = lower value 0.668 | locus YDR137W, strain rgp1, stronger effect = lower value 0.345 | locus YDR159W, strain sac3, stronger effect = lower value 0.401 | locus YDR162C, strain NBP2, stronger effect = lower value 0.77 | locus YDR297W, strain sur2, stronger effect = lower value 0.664 | locus YDR318W, strain mcm21, stronger effect = lower value 0.625 | locus YDR334W, strain swr1, stronger effect = lower value 0.341 | locus YDR335W, strain msn5, stronger effect = lower value 0.549 | locus YDR388W, stronger effect = lower value 0.75 | locus YDR392W, strain spt3, stronger effect = lower value 0.0934 | locus YDR502C, strain sam2, stronger effect = lower value 0.666 | locus YEL003W, strain gim4, stronger effect = lower value 0.539 | locus YEL037C, strain rad23, stronger effect = lower value 0.451 | locus YEL061C, strain CIN8 (second series), stronger effect = lower value 0.368 | locus YEL061C, strain CIN8, stronger effect = lower value 0.863 | locus YER015W, strain faa2, stronger effect = lower value 0.667 | locus YER016W, strain bim1, stronger effect = lower value 0.761 | locus YER111C, strain swi4, stronger effect = lower value 0.662 | locus YER155C, strain BEM2 (second series), stronger effect = lower value 0.363 | locus YER155C, strain BEM2, stronger effect = lower value 0.781 | locus YER167W, strain BCK2, stronger effect = lower value 0.582 | locus YFR010W, strain ubp6, stronger effect = lower value 0.384 | locus YGL078C, strain dbp3, stronger effect = lower value 0.349 | locus YGL086W, strain mad1, stronger effect = lower value 0.759 | locus YGL167C, strain pmr1, stronger effect = lower value 0.666 | locus YGL173C, strain kem1, stronger effect = lower value 0.82 | locus YGL227W, strain vid30, stronger effect = lower value 0.494 | locus YGL248W, strain PDE1, stronger effect = lower value 0.861 | locus YGL253W, strain hxk2, stronger effect = lower value 0.437 | locus YGR078C, strain PAC10, stronger effect = lower value 0.808 | locus YGR135W, strain pre9, stronger effect = lower value 0.874 | locus YGR229C, strain SMI1, stronger effect = lower value 0.608 | locus YHR013C, strain ard1, stronger effect = lower value 0.533 | locus YHR027C, strain rpn1, stronger effect = lower value 0.699 | locus YHR079C, strain IRE1 (second series), stronger effect = lower value 0.536 | locus YHR079C, strain IRE1, stronger effect = lower value 0.165 | locus YHR094C, strain hxt1, stronger effect = lower value 0.734 | locus YHR129C, strain ARP1, stronger effect = lower value 0.869 | locus YHR142W, strain chs7, stronger effect = lower value 0.33 | locus YHR200W, strain rpn10, stronger effect = lower value 0.889 | locus YIL066C, strain RNR3, stronger effect = lower value 0.835 | locus YIL125W, strain kgd1, stronger effect = lower value 0.238 | locus YIR030C, strain dcg1, stronger effect = lower value 0.745 | locus YJL092W, strain hpr5, stronger effect = lower value 0.505 | locus YJL095W, strain BCK1 (second series), stronger effect = lower value 0.714 | locus YJL095W, strain BCK1, stronger effect = lower value 0.755 and 0.169 | locus YJL115W, strain asf1, stronger effect = lower value 0.593 | locus YJL129C, strain trk1, stronger effect = lower value 0.686 | locus YJL154C, strain vps35, stronger effect = lower value 0.596 | locus YJL164C, strain tpk1, stronger effect = lower value 0.469 | locus YJL166W, strain qcr8, stronger effect = lower value 0.641 | locus YJL187C, strain SWE1 (second series), stronger effect = lower value 0.749 | locus YJR066W, strain TOR1, stronger effect = lower value 0.0708 | locus YJR075W, strain HOC1, stronger effect = lower value 0.772
